Records with an inconclusive call do not appear. For some of these results: Measured potencies and affinities stand elsewhere. Activity calls are given as the source filed them. Unless noted, how the calls were made is not given here.
Assays:
[1] = target: ATP-dependent translocase ABCB1 (Homo sapiens) (UniProt P08183); assay: P-glycoprotein substrate transport blockade – cell-based (AID 377; in the data active means fluorescence slope change above about 50%); conditions: MDR1-expressing cells, fluorescent substrate accumulation slope; stronger effect = higher value; concentration not given here
Chain of ATP-dependent translocase ABCB1 (Homo sapiens) (P08183 whole entry, looked up): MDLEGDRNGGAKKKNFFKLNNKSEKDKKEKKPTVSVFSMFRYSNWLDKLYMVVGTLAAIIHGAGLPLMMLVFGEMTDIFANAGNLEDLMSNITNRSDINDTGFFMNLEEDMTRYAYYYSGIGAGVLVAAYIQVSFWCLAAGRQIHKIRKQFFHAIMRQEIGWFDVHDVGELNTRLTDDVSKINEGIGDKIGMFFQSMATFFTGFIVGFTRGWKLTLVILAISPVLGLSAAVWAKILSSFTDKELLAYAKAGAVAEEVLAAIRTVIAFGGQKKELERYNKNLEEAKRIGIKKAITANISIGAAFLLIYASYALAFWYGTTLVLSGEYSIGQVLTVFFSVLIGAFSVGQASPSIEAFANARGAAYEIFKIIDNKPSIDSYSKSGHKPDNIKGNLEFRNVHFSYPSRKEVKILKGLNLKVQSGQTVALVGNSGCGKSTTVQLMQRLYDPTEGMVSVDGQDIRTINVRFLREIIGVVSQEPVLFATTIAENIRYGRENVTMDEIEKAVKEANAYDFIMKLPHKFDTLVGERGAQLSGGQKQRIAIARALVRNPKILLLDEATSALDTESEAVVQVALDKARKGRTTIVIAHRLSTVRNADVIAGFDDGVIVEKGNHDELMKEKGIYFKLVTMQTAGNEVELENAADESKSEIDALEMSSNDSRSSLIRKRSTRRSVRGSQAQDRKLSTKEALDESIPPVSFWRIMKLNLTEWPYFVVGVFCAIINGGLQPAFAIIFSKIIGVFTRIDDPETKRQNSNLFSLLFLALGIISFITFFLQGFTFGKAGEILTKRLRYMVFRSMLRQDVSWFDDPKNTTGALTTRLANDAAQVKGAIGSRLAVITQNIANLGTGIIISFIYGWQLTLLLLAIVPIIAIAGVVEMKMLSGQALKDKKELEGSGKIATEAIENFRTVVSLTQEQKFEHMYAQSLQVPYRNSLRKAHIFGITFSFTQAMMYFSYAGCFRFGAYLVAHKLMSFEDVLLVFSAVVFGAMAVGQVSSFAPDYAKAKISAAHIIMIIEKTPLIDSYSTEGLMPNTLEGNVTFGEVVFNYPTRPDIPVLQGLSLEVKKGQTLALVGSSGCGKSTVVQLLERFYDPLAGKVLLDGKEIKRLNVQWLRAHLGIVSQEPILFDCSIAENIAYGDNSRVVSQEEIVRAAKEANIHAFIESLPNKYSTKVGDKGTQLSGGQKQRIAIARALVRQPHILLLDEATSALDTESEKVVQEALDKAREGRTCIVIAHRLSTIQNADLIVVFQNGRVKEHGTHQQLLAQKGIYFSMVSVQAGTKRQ

[2] = compounds altering viability of human ES cells (AID 493140); conditions: human embryonic stem cell survival screen; stronger effect = higher value;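 further: cells exposed to compounds for four days before counting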
[3] = P. berghei load reduction in hepatocytes – cell-based, HepG2, luciferase luminescence, HepG2 viability, primary screen (AID 624349; in the data active means parasite load remaining mostly below about 12%, no sharp cut-off; inactive means mostly above about 10%;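 further: 100% = mean of DMSO negative control wells on the same plate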); conditions: P. berghei liver stage in HepG2, luciferase luminescence, concentration not given here; parasite load remaining: stronger effect = lower value; viability: measured here: HepG2 viability without parasites
[4] = target: 6-phosphogluconate dehydrogenase, decarboxylating (Homo sapiens) (UniProt P52209); assay: inhibition of human phosphogluconate dehydrogenase – biochemical, recombinant enzyme, NADPH absorbance, primary screen (AID 1159550;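 active means at least 20% inhibition of 6-phosphogluconate dehydrogenase activity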); conditions: recombinant 6PGD, NADPH absorbance 341 nm; at 10 µM; stronger effect = higher value
Chain of 6-phosphogluconate dehydrogenase, decarboxylating (Homo sapiens) (P52209 whole entry, looked up): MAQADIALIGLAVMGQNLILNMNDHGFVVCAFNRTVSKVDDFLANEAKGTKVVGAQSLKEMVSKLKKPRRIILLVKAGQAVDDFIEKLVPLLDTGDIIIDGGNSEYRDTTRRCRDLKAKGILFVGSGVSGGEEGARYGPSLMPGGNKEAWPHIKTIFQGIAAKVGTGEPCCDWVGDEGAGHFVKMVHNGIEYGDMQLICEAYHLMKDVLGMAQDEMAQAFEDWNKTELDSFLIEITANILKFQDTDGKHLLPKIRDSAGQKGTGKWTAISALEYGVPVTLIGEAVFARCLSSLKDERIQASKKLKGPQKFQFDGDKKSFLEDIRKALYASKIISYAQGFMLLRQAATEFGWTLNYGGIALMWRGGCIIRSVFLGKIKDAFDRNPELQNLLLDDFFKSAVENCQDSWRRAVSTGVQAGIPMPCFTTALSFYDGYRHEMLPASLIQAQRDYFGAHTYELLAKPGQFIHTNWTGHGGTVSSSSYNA

[5] = target: Calcium-dependent protein kinase 1 (Plasmodium falciparum (isolate 3D7)) (UniProt P62344); assay: PfCDPK1 kinase inhibitors, biochemical, TCAMS library (AID 1159585; cut-off not given, nearly all actives have IC50 up to about 0.98 µM;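 further: inhibitors leave more ATP so luminescence rises with inhibition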); conditions: recombinant PfCDPK1, Kinase-Glo ATP depletion luminescence
Chain of Calcium-dependent protein kinase 1 (Plasmodium falciparum (isolate 3D7)) (P62344 whole entry, looked up): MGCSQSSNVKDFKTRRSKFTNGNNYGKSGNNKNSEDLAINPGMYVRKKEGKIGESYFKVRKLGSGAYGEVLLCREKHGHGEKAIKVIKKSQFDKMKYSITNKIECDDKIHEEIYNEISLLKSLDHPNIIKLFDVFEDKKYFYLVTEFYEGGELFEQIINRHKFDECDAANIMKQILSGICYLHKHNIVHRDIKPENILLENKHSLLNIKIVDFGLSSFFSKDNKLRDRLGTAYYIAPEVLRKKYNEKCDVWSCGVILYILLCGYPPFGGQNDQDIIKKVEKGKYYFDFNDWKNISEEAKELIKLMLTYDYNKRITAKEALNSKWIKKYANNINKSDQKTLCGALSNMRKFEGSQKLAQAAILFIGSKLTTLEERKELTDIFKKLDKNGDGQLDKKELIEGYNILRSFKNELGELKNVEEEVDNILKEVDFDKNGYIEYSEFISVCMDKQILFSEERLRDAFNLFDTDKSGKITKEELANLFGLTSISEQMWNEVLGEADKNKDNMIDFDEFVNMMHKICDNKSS

[6] = target: Plasmodium falciparum protein kinase 6 (PK6, PF3D7_1337100) (UniProt Q8IDW1); assay: PfPK6 kinase inhibitors, biochemical, TCAMS library (AID 1159586); conditions: recombinant PfPK6, Kinase-Glo ATP depletion luminescence
Chain of Plasmodium falciparum protein kinase 6 (PK6, PF3D7_1337100) (Q8IDW1 1-305): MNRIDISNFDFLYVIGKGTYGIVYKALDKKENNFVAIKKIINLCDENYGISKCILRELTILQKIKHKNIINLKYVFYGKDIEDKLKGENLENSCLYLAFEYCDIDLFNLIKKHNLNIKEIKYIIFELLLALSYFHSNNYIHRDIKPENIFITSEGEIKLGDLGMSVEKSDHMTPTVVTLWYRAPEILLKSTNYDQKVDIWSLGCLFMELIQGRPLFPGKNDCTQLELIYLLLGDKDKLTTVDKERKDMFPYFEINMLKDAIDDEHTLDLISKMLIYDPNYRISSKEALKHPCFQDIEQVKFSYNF

[7] = target: Protein kinase 7 (PK7), Plasmodium falciparum 3D7 (PF3D7_0213400) (UniProt Q7YTF7); assay: inhibition of Plasmodium PK7 catalytic activity – biochemical, TCAMS antimalarial set, Kinase-Glo luminescence (AID 1159587); conditions: recombinant PfPK7, Kinase-Glo ATP depletion luminescence
Chain of Protein kinase 7 (PK7), Plasmodium falciparum 3D7 (PF3D7_0213400) (Q7YTF7 1-343): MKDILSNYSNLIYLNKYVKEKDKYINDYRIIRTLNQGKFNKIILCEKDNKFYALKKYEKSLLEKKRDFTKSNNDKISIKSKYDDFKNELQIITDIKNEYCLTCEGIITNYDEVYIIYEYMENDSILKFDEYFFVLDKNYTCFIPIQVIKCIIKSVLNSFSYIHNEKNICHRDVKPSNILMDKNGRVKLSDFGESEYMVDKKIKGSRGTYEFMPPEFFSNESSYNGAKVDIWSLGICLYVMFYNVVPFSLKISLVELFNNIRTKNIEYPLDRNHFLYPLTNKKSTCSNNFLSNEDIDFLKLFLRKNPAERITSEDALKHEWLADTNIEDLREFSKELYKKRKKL

[8] = target: Calcium-dependent protein kinase 4 (Plasmodium falciparum (isolate 3D7)) (UniProt Q8IBS5); assay: PfCDPK4 kinase inhibitors, biochemical, TCAMS library (AID 1159588; cut-off not given, nearly all actives have IC50 up to about 0.91 µM); conditions: recombinant PfCDPK4, Kinase-Glo ATP depletion luminescence
Chain of Calcium-dependent protein kinase 4 (Plasmodium falciparum (isolate 3D7)) (Q8IBS5 whole entry, looked up): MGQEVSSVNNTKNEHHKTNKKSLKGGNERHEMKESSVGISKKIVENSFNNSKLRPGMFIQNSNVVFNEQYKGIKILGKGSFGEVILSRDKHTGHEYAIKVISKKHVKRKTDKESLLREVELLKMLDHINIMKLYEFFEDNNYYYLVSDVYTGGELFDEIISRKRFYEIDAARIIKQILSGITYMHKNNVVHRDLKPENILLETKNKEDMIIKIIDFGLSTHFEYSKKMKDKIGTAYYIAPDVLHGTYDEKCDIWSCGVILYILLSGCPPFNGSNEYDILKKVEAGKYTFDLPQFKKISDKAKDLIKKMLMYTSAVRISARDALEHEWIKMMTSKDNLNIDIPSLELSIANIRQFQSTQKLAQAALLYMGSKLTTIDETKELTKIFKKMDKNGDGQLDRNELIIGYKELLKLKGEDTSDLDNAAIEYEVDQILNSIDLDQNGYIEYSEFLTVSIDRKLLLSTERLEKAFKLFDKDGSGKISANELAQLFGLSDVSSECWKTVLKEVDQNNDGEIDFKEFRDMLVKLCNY

[9] = antimalarial activity against Dd2 strain (AID 2302;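 active means growth inhibition above 50% at the single 2 µM test dose, taken to imply half-maximal potency below 2 µM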;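 further: 0% = DMSO untreated growth and 100% = chloroquine plus artemisinin killed control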); conditions: P. falciparum Dd2 in RBCs, LDH growth readout, 72 h; at 2 µM; stronger effect = higher value
[10] = human hepatoma cell viability loss – ATP luminescence, cytotoxicity control for P. falciparum antimalarial project, primary screen (AID 2303;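 active means inhibition above 50%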;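 further: 0% = DMSO wells and 100% = digitonin-killed cells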); conditions: HepG2 viability, 24-48 h, at 10 µM, stronger effect = higher value
[11] = target: L-lactate dehydrogenase (Plasmodium falciparum (isolate CDC / Honduras)) (UniProt Q27743); assay: PfLDH activity inhibition – cell lysate, 3D7 strain, counter-screen for P. falciparum growth inhibition project (AID 2304);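 further: 0% = vehicle and 100% = reference inhibitor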; conditions: P. falciparum 3D7 crude extract, LDH APAD/NBT absorbance; at 2 µM; stronger effect = higher value
Chain of L-lactate dehydrogenase (Plasmodium falciparum (isolate CDC / Honduras)) (Q27743 whole entry, looked up): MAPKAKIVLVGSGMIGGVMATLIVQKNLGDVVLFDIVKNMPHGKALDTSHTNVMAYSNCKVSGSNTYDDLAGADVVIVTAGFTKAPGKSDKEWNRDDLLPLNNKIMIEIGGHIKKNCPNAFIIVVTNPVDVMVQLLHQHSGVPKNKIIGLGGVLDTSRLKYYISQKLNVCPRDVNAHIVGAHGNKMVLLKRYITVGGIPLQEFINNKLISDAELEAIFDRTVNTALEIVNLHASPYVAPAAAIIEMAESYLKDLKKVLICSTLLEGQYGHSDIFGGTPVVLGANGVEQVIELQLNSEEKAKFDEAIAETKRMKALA

[12] = inhibition of 3D7 malaria parasite growth – strain 3D7 (AID 2306);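 further: 0% = DMSO wells and 100% = chloroquine plus artemisinin control wells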; conditions: P. falciparum 3D7 erythrocytic growth, LDH absorbance, 72 h; at 2 µM; stronger effect = higher value
F380Y = assay: BK channel mutant inhibitors and activators – cell-based, U2OS BacMam, thallium flux, beta subunits, selectivity assay, profiling panel (AID 1259406;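 active means thallium flux through the channel raised or lowered by more than 3 SD from vehicle-only wells, actives on both sides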;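 further: initial slope of Thallos dye fluorescence rise after thallium is added; log ratio against the mean of 0.3% DMSO vehicle wells on the same plate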); conditions: U2OS BacMam BK variants, at 30 µM
F380Y/beta1 = assay: as above; conditions: U2OS BacMam BK variants, at 30 µM
F380Y/beta2Delta = assay: as above; conditions: U2OS BacMam BK variants, at 30 µM
F380Y/beta4 = assay: as above; conditions: U2OS BacMam BK variants, at 30 µM
[13] = target: Calcium-activated potassium channel subunit alpha-1 (Homo sapiens) + Leucine-rich repeat-containing protein 26 (Homo sapiens) (UniProt Q12791+Q2I0M4); assay: as above; conditions: U2OS BacMam BK variants, F380Y/Slo1WT/gamma1, at 30 µM
Chain of Calcium-activated potassium channel subunit alpha-1 (Homo sapiens) + Leucine-rich repeat-containing protein 26 (Homo sapiens) (Q2I0M4 whole entry, looked up, one chain of several): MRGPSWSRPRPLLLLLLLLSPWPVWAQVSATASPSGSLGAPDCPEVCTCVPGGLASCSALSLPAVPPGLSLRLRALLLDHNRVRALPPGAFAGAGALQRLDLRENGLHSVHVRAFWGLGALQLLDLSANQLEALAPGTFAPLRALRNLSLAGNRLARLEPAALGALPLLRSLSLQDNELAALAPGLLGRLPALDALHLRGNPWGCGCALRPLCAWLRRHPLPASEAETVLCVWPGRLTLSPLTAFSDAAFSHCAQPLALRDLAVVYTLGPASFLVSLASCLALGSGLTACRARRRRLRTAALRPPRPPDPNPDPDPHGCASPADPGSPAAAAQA

R275C = assay: as above; conditions: U2OS BacMam BK variants, at 30 µM
R275C/beta1 = assay: as above; conditions: U2OS BacMam BK variants, at 30 µM
R275C/beta2Delta = assay: as above; conditions: U2OS BacMam BK variants, at 30 µM
R275C/beta4 = assay: as above; conditions: U2OS BacMam BK variants, at 30 µM
R275C/Slo1WT/beta2 = assay: as above; conditions: U2OS BacMam BK variants, at 30 µM

CNC1C(O)C(OC2C(N)CC(N)C(OC3OC(CN)=CCC3N)C2O)OCC1(C)O (stereo not drawn)
80.5%: viability [3]
inactive: fluorescence slope change [1] 28.9% | survival [2] 9.33 | parasite load remaining [3] 81.3% | inhibition [4] 0.544%

Oc1cccc(-c2nc(-c3cccc(I)c3)c(-c3ccc(-c4[nH]c(-c5cccc(O)c5)nc4-c4cccc(I)c4)cc3)[nH]2)c1
inactive: outcome [5] | outcome [6] | outcome [7] | outcome [8]

CN(C)C[C@H](O)[C@H](c1ccccc1)c1ccc(Cl)cc1
inactive: outcome [5] | outcome [6] | outcome [7] | outcome [8]

O=C(N/N=C/c1nc2ccccc2[nH]1)c1cccc([N+](=O)[O-])c1
inactive: outcome [5] | outcome [6] | outcome [7] | outcome [8]

O/N=C1\CCc2cc(-c3cc(-c4ccc(OC5CCNCC5)cc4)oc3-c3ccncc3)ccc21
inactive: outcome [5] | outcome [6] | outcome [7] | outcome [8]

Nc1c2c(nc3ccccc13)/C(=C/c1ccc(O)cc1)CCC2
inactive: outcome [5] | outcome [6] | outcome [7] | outcome [8]

CO[C@@H]1[C@@H](OC2OC(C)C(OC3CC(C)(O)C(O)C(C)O3)C(N(C)C)C2O)[C@@H](CC=O)C[C@@H](C)[C@@H](OC2CCC(N(C)C)C(C)O2)/C=C/C=C/C[C@@H](C)OC(=O)C[C@H]1O (stereo partly drawn)
inactive: fluorescence slope change [1] 23.5% | inhibition [4] 5.19%

c1cc2nc(CCCCc3nc4ccc(C5=N[C@@H]6CCCC[C@@H]6N5)cc4[nH]3)[nH]c2cc1C1=N[C@@H]2CCCC[C@@H]2N1
inactive: outcome [5] | outcome [6] | outcome [7] | outcome [8]

CCN(CC)CCCN=c1ccn(O)c2cc3ccccc3cc12
inactive: outcome [5] | outcome [6] | outcome [7] | outcome [8]

Cc1cc(-c2cc(-c3ccc(OCCN(C)C)cc3)[nH]c2-c2ccc3c(c2)CC/C3=N\O)ccn1
inactive: outcome [5] | outcome [6] | outcome [7] | outcome [8]

CCn1c(/C=C/c2cc(Br)ccc2O)nc2ccccc2c1=O
inactive: outcome [5] | outcome [6] | outcome [7] | outcome [8]

COc1ccc(Nc2nc(N/N=C/c3ccc(O)cc3)nc(Nc3ccc([N+](=O)[O-])cc3)n2)cc1
inactive: outcome [5] | outcome [6] | outcome [7] | outcome [8]

COc1ccc2nc(C)cc(N/N=C/c3cc(C)ccc3O)c2c1
inactive: outcome [5] | outcome [6] | outcome [7] | outcome [8]

C=CC[C@@H](C[C@H](O)[C@H](Cc1ccccc1)NC(=O)c1ccc(-c2cccnn2)cc1)C(=O)NC1CCCCC1
inactive: outcome [5] | outcome [6] | outcome [7] | outcome [8]

C=CC[C@@H](C[C@H](O)[C@H](Cc1ccccc1)NC(=O)c1ccc(-n2cccn2)cc1)C(=O)NC1CCCCC1
inactive: outcome [5] | outcome [6] | outcome [7] | outcome [8]

CCCCCC(C)C(C)c1cc(O)c2c(c1)OC(C)(C)C/C2=C\c1ccncc1 (stereo not drawn)
inactive: outcome [5] | outcome [6] | outcome [7] | outcome [8]

O=C(Nc1ccc(Oc2ccc(OC(F)(F)F)cc2)cc1)c1ccco1
active: growth inhibition [9] 71% | growth inhibition [12] 90% | log fold change Tl+ flux (F380Y) -0.43 | log fold change Tl+ flux (F380Y/beta1) -0.196 | log fold change Tl+ flux (F380Y/beta2Delta) -0.597 | log fold change Tl+ flux (F380Y/beta4) -0.36 | log fold change Tl+ flux [13] -0.305
inactive: inhibition [10] 5% | inhibition [11] -1% | outcome [5] | outcome [6] | outcome [7] | outcome [8] | log fold change Tl+ flux (R275C) -0.00331 | log fold change Tl+ flux (R275C/beta1) -0.0279 | log fold change Tl+ flux (R275C/beta2Delta) 0.0205 | log fold change Tl+ flux (R275C/beta4) -0.00484 | log fold change Tl+ flux (R275C/Slo1WT/beta2) 0.0301

C/C(=N\NC(N)=O)C1=C(O)C(c2ccccc2)N(C2CCCCC2)C1=O (stereo not drawn)
inactive: outcome [5] | outcome [6] | outcome [7] | outcome [8]

CC1CCC(C[C@H](C(=O)N[C@@H](CCC(=O)N2CCCCC2)C(=O)Nc2nccs2)[C@H](C(C)C)N(O)C=O)CC1 (stereo partly drawn)
inactive: outcome [5] | outcome [6] | outcome [7] | outcome [8]

O=C(O)CCSSc1cccc[n+]1[O-]
inactive: outcome [5] | outcome [6] | outcome [7] | outcome [8]

CC[C@@H]([C@H](CC(C)C)C(=O)N[C@@H](CCCCNC(=O)OCc1ccccc1)C(=O)Nc1ccccn1)N(O)C=O
inactive: outcome [5] | outcome [6] | outcome [7] | outcome [8]

Oc1c(/C=N/n2cnnc2)sc2ccccc12
inactive: outcome [5] | outcome [6] | outcome [7] | outcome [8]

CN(C)c1nc(NCc2ccccc2)nc(N/N=C/c2cc([N+](=O)[O-])ccc2O)n1
inactive: outcome [5] | outcome [6] | outcome [7] | outcome [8]

CC[C@H](C)[C@H](NC(=O)[C@@H](CC1CCCCC1)[C@H](CC)N(O)C=O)C(=O)Nc1ccccn1
inactive: outcome [5] | outcome [6] | outcome [7] | outcome [8]

Oc1ccc(/C=N/NC(=S)Nc2cccc3ccccc23)c(O)c1
inactive: outcome [5] | outcome [6] | outcome [7] | outcome [8]

CCOc1cc(/C=C/c2nc3ccccc3c(=O)[nH]2)cc(Cl)c1O
inactive: outcome [5] | outcome [6] | outcome [7] | outcome [8]

CN(C)CCCOc1ccc(-c2nc(-c3ccc4c(c3)CC/C4=N\O)c(-c3ccncc3)[nH]2)cc1
inactive: outcome [5] | outcome [6] | outcome [7] | outcome [8]

Cc1cc(C)c2c(c1)/C(=N/O)CCN2
inactive: outcome [5] | outcome [6] | outcome [7] | outcome [8]

CCC[C@@H]([C@H](CC(C)C)C(=O)N[C@@H](CCCN=C(N)NS(C)(=O)=O)C(=O)Nc1nccs1)N(O)C=O
inactive: outcome [5] | outcome [6] | outcome [7] | outcome [8]

O=[N+]([O-])c1ccc(/C=N/O)nc1
inactive: outcome [5] | outcome [6] | outcome [7] | outcome [8]
